# In PubChem BioAssay (NCATS):
# Inconclusive results are not listed. Values without a mark were called inactive. Calls of active or inactive are those of the source. The call rests on the fitted dose curve; in most records, active means well fitted inhibition curve with a large enough effect; inconclusive means small, poorly fitted or top-dose-only effect; inactive means no such curve, though single readings can be large or run the other way.
# Experiment: Primary fluorescence-based thiol-reactive (MSTI) qHTS assay for identification of artifact compounds. (AID 1845221); further: nearly all actives have a fitted effect of over 65% in size;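 on activity change, negative = thiol reactive: thiol-reactive compounds lower the probe fluorescence signal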
# Conditions: MSTI thiol-reactivity probe, 1 h; series mostly up to 53.8 µM; activity change, negative = thiol reactive: at the top concentration
# Method in brief: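 Thiol-reactive compounds detected by quenching of 4 uM MSTI fluorescence (525/598 nm) after 1 h room-temperature dark incubation in PBS pH 7.4, 2% DMSO. qHTS titration; percent inhibition Hill-fitted against Acetyl-MSTI/MSTI controls.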
# Potency means the concentration at half of the fitted maximal effect.
SMILES,Potency,"activity change, negative = thiol reactive"
C=C1C(=O)OC[C@@H]1C/C=C(\C)CC1CC(C)C(=O)O1 (some centres not stated),8.44 µM (active),–
COc1ccccc1-c1ccc(-c2cn(C(=O)N3CCCCC3Cc3ccccc3)nn2)cc1 (configuration not stated),–,79.9%
O=C(Nc1ccc(Cl)cc1)Nc1cccc(-c2cccc(N3CCCC3)n2)c1,–,7.76%
CC(C)(C)c1ccc(C(=O)Nc2cn3cc(-n4ccnc4)ccc3n2)cc1,–,69.8%
C/C(=N\N=C(N)N)c1cc(NC(=O)CCCCCCCCC(=O)Nc2cc(/C(C)=N/N=C(N)N)cc(/C(C)=N/N=C(N)N)c2)cc(/C(C)=N/N=C(N)N)c1,–,6.03%
O=C(Nc1nnc(-c2ccc3c(c2)OCCO3)o1)C1CCCCC1,–,13.6%
CCCCC1CCN(CCCN2C(=O)CCc3ccccc32)CC1,–,9.78%
CCc1ccc(-c2nc(CSCC(=O)NCCc3ccccc3)c(C)o2)cc1,–,-15.8%
CC1(C)CCC(C)(C)c2cc(C#Cc3ccc(C(=O)O)cc3)ccc21,–,-3.67%
CC(C)c1ccc(-c2cc(=O)c3ccccc3o2)cc1,–,-17.3%
O=C(Nc1ccc(-c2ccc(Cl)c(Cl)c2)cc1)C1=C(O)c2ccccc2S(=O)(=O)N1,–,2.21%
CCCN1CCC=C(c2cc(-c3ccc(C)cc3)no2)C1,–,74%
CCOC(=O)c1csc(Nc2ccc(Cl)cc2)n1,–,137%
CC#C[C@@H](CC(=O)O)c1ccc(OCc2cccc(-c3ccc(C(F)(F)F)cc3)c2)cc1,–,148%
CN(C)c1ccc(NC(=O)NS(=O)(=O)c2ccc(Cl)cc2)cc1,1.89 µM (active),–
CN(C)Cc1ccc(-c2cnn3c(-c4cccc(NC(=O)c5cccc(C(F)(F)F)c5)c4)ccnc23)cc1,–,89.1%
Cc1cc(C(=O)Nc2cc(Nc3ccc4c(/C=C/c5ccccn5)n[nH]c4c3)ccc2F)n(C)n1,11.9 µM (active),–
